# In the supplement of paper PMC3334620:
# Over roughly 33,000 sequences, “E-score (-0.5 to 0.5)” has its median near -0.054; the highest 2% begin near 0.39. What follows is part of a selection rich in the highest values, with near analogues and random picks from the rest.
# Molecular target: Ylr278c (UniProt Q05854)
# Experiment: PBM E-score (8-mer binding enrichment) (E-score (-0.5 to 0.5)); higher = stronger / more preferred TF binding
# Conditions: protein concentration: 200 nM; construct: GST-DNA-binding domain
# How it was run: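 Yeast transcription factors carrying a GST tag, as full-length proteins or DNA-binding domains, were produced by PURExpress in vitro transcription/translation. About 100-200 nM protein was applied to universal all-10-mer Agilent arrays, double-stranded by primer extension on fresh or once-stripped slides. Bound protein was detected with fluorescent anti-GST, and scans were normalised with masliner. The Universal PBM Analysis Suite gave each ungapped eight-base word, pooled with its reverse complement, an E-score, a modified Wilcoxon-Mann-Whitney statistic.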
# Chain of UniProt Q05854 (Q05854 whole entry): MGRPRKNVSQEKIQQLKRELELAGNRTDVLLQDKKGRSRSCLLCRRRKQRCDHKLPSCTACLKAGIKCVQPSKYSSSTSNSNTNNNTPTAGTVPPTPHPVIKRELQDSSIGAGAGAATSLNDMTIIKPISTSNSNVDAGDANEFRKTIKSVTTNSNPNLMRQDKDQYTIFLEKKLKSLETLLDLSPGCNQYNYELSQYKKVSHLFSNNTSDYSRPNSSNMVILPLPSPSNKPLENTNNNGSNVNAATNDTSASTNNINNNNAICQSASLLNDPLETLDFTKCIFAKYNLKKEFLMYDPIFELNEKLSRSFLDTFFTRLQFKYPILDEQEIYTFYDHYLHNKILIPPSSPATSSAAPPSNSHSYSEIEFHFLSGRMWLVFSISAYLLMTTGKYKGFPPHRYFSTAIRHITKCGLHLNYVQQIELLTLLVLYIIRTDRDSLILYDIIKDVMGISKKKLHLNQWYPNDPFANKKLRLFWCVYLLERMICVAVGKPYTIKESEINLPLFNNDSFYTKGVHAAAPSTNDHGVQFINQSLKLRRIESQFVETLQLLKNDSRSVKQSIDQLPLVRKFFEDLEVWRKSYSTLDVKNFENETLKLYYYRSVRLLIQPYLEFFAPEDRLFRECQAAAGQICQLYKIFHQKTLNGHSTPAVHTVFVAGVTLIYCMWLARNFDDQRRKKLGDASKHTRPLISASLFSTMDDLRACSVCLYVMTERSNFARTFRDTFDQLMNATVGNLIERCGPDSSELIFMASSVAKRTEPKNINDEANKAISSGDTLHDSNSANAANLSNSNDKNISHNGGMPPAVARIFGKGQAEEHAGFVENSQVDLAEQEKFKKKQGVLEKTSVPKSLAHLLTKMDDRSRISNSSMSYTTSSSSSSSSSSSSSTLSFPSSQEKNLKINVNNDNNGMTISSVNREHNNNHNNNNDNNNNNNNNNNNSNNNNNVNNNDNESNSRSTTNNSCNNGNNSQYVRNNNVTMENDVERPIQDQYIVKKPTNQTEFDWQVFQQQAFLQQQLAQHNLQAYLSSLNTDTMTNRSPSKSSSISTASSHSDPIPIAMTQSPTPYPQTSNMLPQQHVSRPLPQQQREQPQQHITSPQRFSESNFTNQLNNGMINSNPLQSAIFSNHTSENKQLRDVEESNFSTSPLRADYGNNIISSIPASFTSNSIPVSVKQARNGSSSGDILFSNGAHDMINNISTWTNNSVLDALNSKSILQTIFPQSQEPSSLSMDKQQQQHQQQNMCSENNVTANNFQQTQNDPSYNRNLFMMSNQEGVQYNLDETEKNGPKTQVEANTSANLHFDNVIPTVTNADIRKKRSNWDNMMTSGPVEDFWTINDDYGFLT
row,Sequence,PBM E-score
1,AGCGGAGA,0.394
2,GCTCCGCA,0.377
3,AGCTCCTG,-0.0626
4,CTTGGCGA,-0.203
5,CGAGTCCA,-0.144
6,CAGGAACA,-0.157
7,ACGAAAGA,-0.0168
8,AAATCCCA,-0.101
9,AGCTACCC,-0.243
10,GCGGTGAC,0.0764
11,CGGAGATC,0.479
12,GCGTCCGA,0.292
13,GCGCGCTA,0.0544
14,ACGGAGGC,0.302
15,CGCCGCAC,0.222
16,CCGGAACA,0.442
17,AGTTCATA,-0.0477
18,AGCTTCCG,0.24
19,CGGAGACC,0.406
20,TTAACCAA,-0.136
21,AATTCGGG,0.215
22,GTGTCCGA,0.374
23,ACGAGTCG,-0.159
24,GAGCGCTC,0.0431
25,ACGCCGGG,0.365

row,Sequence,PBM E-score
1,AAGTCCTA,0.0365
2,AACGCCGT,0.272
3,ATCTCCAA,-0.0722
4,CCTTCTGC,-0.136
5,TACCCGTA,-0.0475
6,GCACCGGA,0.429
7,ATGTTAGC,-0.0158
8,ACTTCCGC,0.342
9,GTATCGAA,-0.103
10,AGGTAGCA,-0.197
11,AAACTTGC,-0.0141
12,ATCAGCGG,0.29
13,GTCCCGGA,0.439
14,AGCCGGCG,0.372
15,CCACTCCC,0.0826
16,AGGAATTC,-0.0584
17,TGGAGAAA,-0.0369
18,AGAAGACC,0.0375
19,GGCTTGCA,-0.118
20,AGTCCGCA,0.372
21,CGAGTTAC,-0.00574
22,AAGGGCTG,-0.213
23,CCAGGTCA,-0.253
24,CTTCGGTA,0.0846
25,AAAAGGTG,-0.196

row,Sequence,PBM E-score
1,CATTGGGA,-0.198
2,AGGCGGAA,0.304
3,GGTTGATA,-0.0138
4,CGCCGGTC,0.388
5,GACGCTGA,-0.214
6,CTCCGCCA,0.391
7,GTCTGTTA,-0.13
8,CACTCCGG,0.46
9,AAGCGGAG,0.355
10,ACACCTGG,-0.243
11,AATTTCGT,-0.0607
12,CTGAATTC,-0.0397
13,ACACCCCG,0.241
14,GCCGGACC,0.376
15,AAATCCGA,0.449
16,AACACCTC,-0.251
17,GGCCGGCC,0.372
18,GTGAGATA,0.052
19,ACGCGAGA,-0.171
20,CGGACGAA,0.332
21,AGTCCTAT,-0.0902
22,CTCCGTGC,0.416
23,CTATCGGA,0.444
24,AACCGATA,0.0662
25,ACTCCTAT,-0.0311

row,Sequence,PBM E-score
1,AACTCCGG,0.497
2,AGGACATA,-0.278
3,AAGCATAT,-0.014
4,GTCGGAAA,0.424
5,CAGGAGCG,-0.00543
6,TCCGACGA,0.397
7,AACTTCCG,0.433
8,ACGGAGTC,0.398
9,GGCGGATA,0.293
10,ACCTCAGA,-0.0802
11,ATGCCGCG,0.304
12,ACCCGCCG,0.307
13,ACTCTGGA,-0.117
14,CCCGGATC,0.403
15,ACGGAGCA,0.344
16,GGTCCAAA,0.0394
17,CATGCGGA,0.317
18,CCAGCTAG,-0.391
19,AACGGAAC,0.322
20,CACCATCA,-0.0978
21,TTCCGCAA,0.298
22,ACTCATCC,-0.0863
23,AATGCTGC,-0.0877
24,AGCCGGCA,0.33
25,AGGAGATC,0.0493

row,Sequence,PBM E-score
1,CGTCAGAA,-0.25
2,GGCTCCGA,0.393
3,GGGTAACC,-0.0903
4,GCCGGAGA,0.459
5,CGCCAGAC,-0.153
6,ACTTTGCT,-0.141
7,CCGGGATC,0.411
8,AATCCGAT,0.421
9,TACGGAAA,0.3
10,CCGATTCC,0.393
11,AAGCAATT,-0.0901
12,CAGGTTCC,0.0369
13,ACTTCCGA,0.378
14,TACTCCGA,0.479
15,AGTCCGCG,0.369
16,ATCCGCAG,0.259
17,GGGAATAA,0.261
18,ACCAGATA,-0.0605
19,GATCCGAA,0.33
20,TCCGCTAA,0.267
21,AGTCCCCC,-0.261
22,CCTAGCAG,-0.268
23,CGGAGCAG,0.417
24,GCAACTCC,0.327
25,ACTTCACT,-0.0406

row,Sequence,PBM E-score
1,AGCTCCAA,-0.207
2,GGTTGGCA,-0.173
3,CCCGGGAA,0.348
4,CGGATTAG,0.299
5,CCGATTTA,0.396
6,ACAAAAGG,0.0804
7,ATGCCGAG,0.213
8,CATGCCGG,0.368
9,CGATTCCA,0.056
10,CATTCGGA,0.339
11,CTTAGTCA,-0.184
12,CTCCGGCA,0.469
13,ACTCCTTA,-0.0802
14,CTGAGCGC,-0.145
15,AACCTTCA,-0.245
16,TAGGAGAA,-0.134
17,CCTCTCAA,0.0673
18,ACCGGACT,0.443
19,CAAGCAGG,0.00606
20,AGCTTACG,-0.143
21,CCCGGAGA,0.476
22,GCAGGAGC,-0.194
23,CGACTGTA,-0.139
24,TCCGAGAA,0.421
25,CGGCTGGA,0.0769

row,Sequence,PBM E-score
1,ATGGCTGA,-0.344
2,ACTAAGGG,-0.0488
3,CGTCCGTC,0.208
4,CGGACTTA,0.452
5,ACTCCTGA,0.0258
6,CACGCGAC,-0.0553
7,CCGTCGTA,0.0447
8,GGGCTCAC,-0.0724
9,ATCCGTGG,0.299
10,GATAGTCA,-0.0752
11,ACGTAGAC,-0.244
12,CAGCTATG,-0.344
13,CGAGGGCC,0.0992
14,AGGGGATC,-0.0127
15,AGGAGGTA,-0.0558
16,CGGCGCCA,0.214
17,GGTCCGTA,0.304
18,GCGGACAC,0.216
19,ATATCCGC,0.38
20,GTACTGGA,-0.156
21,ATCCGTTC,0.183
22,CACCGGAG,0.443
23,AAGGCCGA,0.4
24,ATTCCGCC,0.418
25,CCTCTCCG,0.333
